Laboratory results as given in PubChem BioAssay AID1159580 (chemical genetic matrix, 2015).
Hit rate of the full screen: of about 5,500 compounds, about 2,000 (36%) were called active. Inconclusive results (about 18%) are left out. Cut-off read from the data, not from the text of the source: active = normalized growth mostly below about 0.91 (no sharp cut-off); inconclusive = no clear call, values can overlap the other calls; inactive = mostly above about 0.92. This is one part of the list.

Experiment: chemical genetic growth profiling, strain panel (AID 1159580);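 note: tested at 20 µM; growth read once vehicle control cultures reached saturation at 30 °C; 1 = growth at the plate median or of vehicle wells; lower values mean less growth of the strain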
Details: S. cerevisiae deletion strains, growth OD

Measured: normalized growth

CC(C)(C)c1ccc(C(=O)Nc2ccc(C(F)(F)F)cc2)s1
active: locus YHR030C, strain SLT2, active compounds read low 0.821
inactive: locus YAR019C, strain CDC15, active compounds read low 0.985 | locus YBL105C, strain PKC1, active compounds read low 0.991 | locus YBR135W, strain CKS1, active compounds read low 0.994 | locus YBR136W, strain MEC1, active compounds read low 0.972 | locus YBR160W, strain CDC28, active compounds read low 0.984 | locus YDL017W, strain CDC7, active compounds read low 0.997 | locus YDL028C, strain MPS1, active compounds read low 0.967 | locus YDL101C, strain DUN1, active compounds read low 1.01 | locus YDL108W, strain KIN28, active compounds read low 0.972 | locus YDL132W, strain cdc53, active compounds read low 0.988 | locus YDL214C, strain PRR2, active compounds read low 0.952 | locus YDR052C, strain DBF4, active compounds read low 0.996 | locus YDR054C, strain cdc34, active compounds read low 0.989 | locus YDR226W, strain ADK1, active compounds read low 0.976 | locus YDR477W, strain SNF1, active compounds read low 0.952 | locus YER123W, strain YCK3, active compounds read low 0.968 | locus YER133W, strain GLC7, active compounds read low 0.977 | locus YFL009W, strain cdc4, active compounds read low 0.976 | locus YFL029C, strain CAK1, active compounds read low 0.987 | locus YFR003C, strain YPI1, active compounds read low 0.999 | locus YFR019W, strain FAB1, active compounds read low 0.972 | locus YFR028C, strain CDC14, active compounds read low 0.985 | locus YGR040W, strain KSS1, active compounds read low 0.954 | locus YGR052W, strain FMP48, active compounds read low 1 | locus YGR092W, strain DBF2, active compounds read low 0.966 | locus YHR079C, strain IRE1, active compounds read low 0.963 | locus YHR082C, strain KSP1, active compounds read low 0.991 | locus YHR205W, strain SCH9, active compounds read low 0.92 | locus YIL147C, strain SLN1, active compounds read low 0.989 | locus YJL095W, strain BCK1, active compounds read low 0.957 | locus YJL128C, strain PBS2, active compounds read low 0.943 | locus YJL157C, strain FAR1, active compounds read low 0.976 | locus YJR016C, strain ILV3, active compounds read low 0.996 | locus YJR066W, strain TOR1 (second series), active compounds read low 0.967 | locus YJR066W, strain TOR1, active compounds read low 0.929 | locus YKL048C, strain ELM1, active compounds read low 0.988 | locus YKL067W, strain YNK1, active compounds read low 0.944 | locus YKL101W, strain HSL1, active compounds read low 0.935 | locus YKL193C, strain SDS22, active compounds read low 0.986 | locus YKL203C, strain TOR2, active compounds read low 1.05 | locus YLR113W, strain HOG1, active compounds read low 0.863 | locus YLR133W, strain CKI1, active compounds read low 0.971 | locus YLR403W, strain SFP1, active compounds read low 0.974 | locus YML070W, strain DAK1, active compounds read low 0.944 | locus YMR001C, strain CDC5, active compounds read low 0.995 | locus YMR205C, strain PFK2 (second series), active compounds read low 0.975 | locus YMR277W, strain FCP1, active compounds read low 0.966 | locus YNL006W, strain LST8, active compounds read low 0.981 | locus YNL020C, strain ARK1, active compounds read low 0.973 | locus YNL161W, strain CBK1, active compounds read low 0.985 | locus YNL183C, strain NPR1, active compounds read low 1.01 | locus YNL207W, strain RIO2, active compounds read low 0.991 | locus YNL222W, strain SSU72, active compounds read low 0.988 | locus YNL307C, strain MCK1 (second series), active compounds read low 0.99 | locus YOL078W, strain AVO1, active compounds read low 0.989 | locus YOL136C, strain PFK27, active compounds read low 0.939 | locus YOR061W, strain CKA2, active compounds read low 1 | locus YOR119C, strain RIO1, active compounds read low 0.993 | locus YOR231W, strain MKK1, active compounds read low 0.925 | locus YOR329C, strain SCD5, active compounds read low 0.999 | locus YPL031C, strain PHO85, active compounds read low 0.977 | locus YPL153C, strain RAD53, active compounds read low 0.951 | locus YPL204W, strain HRR25, active compounds read low 0.951 | locus YPL209C, strain IPL1, active compounds read low 0.991 | locus YPL256C, strain CLN2, active compounds read low 0.899 | locus YPR025C, strain CCL1, active compounds read low 1 | locus YPR106W, strain ISR1, active compounds read low 0.98 | locus YPR111W, strain DBF20, active compounds read low 0.955 | strain NNK1, active compounds read low 0.98 | strain TSCII, active compounds read low 0.983
